The supplement of paper PMC10338343
± gives the standard deviation.

Experiments:
[1] = test system: MILI (PIWIL2) piRISC loaded with piRNA #1 (26 nt); assay: pre-steady-state target cleavage rate (min^-1); guide: piRNA #1 5'p-UGAGGUAGUAGGUUGUAUAGUAUCCA; higher = faster piRNA-guided slicing of the target; settings: auxiliary factor: 500 nM mouse GTSF1
Procedure, shortened: (§1)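 The pre-steady-state cleavage rate came from a burst-and-steady-state fit to pooled data from three Cleave-'n-Seq trials, in which uncleaved targets were sequenced and normalised to depth and to weakly complementary targets. Each reaction held 0.1 nM transcribed, DNA-blocked target RNA library and 1 nM active affinity-purified piRISC carrying one synthetic guide, with or without 500 nM GTSF1 partner protein, in HEPES–potassium acetate buffer at 33 °C for 0–8 or 0–960 min. k3 was capped at 0.0001 min^-1.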

[2] = test system: EfPiwi piRISC loaded with piRNA #1 (26 nt); assay: pre-steady-state target cleavage rate (min^-1); auxiliary factor: 500 nM Ephydatia muelleri Gtsf1; guide: piRNA #1 5'p-UGAGGUAGUAGGUUGUAUAGUAUCCA; MIWI and MILI are mouse PIWI proteins and EfPiwi is from a freshwater sponge; tags in brackets are library labels; higher = faster piRNA-guided slicing of the target
Procedure, shortened: as §1

Sequence	pre-steady-state target cleavage rate [1]	pre-steady-state target cleavage rate [2]
GGAGUGGAUACUAUACAACCUAUACCUCA	0.0048 ± 0.002	0.00334 ± 0.0019
GGAGAGGAUACUAAACUACCUACUACCUCA	0.167 ± 0.011	0.00323 ± 0.003
GGAGACGAUACUAUACAAGGUACUACCUCA	0.0884 ± 0.013	0.00393 ± 0.0023
GGAGACCAUACUAUACAACCUACUACCACA	0.231 ± 0.029	0.00574 ± 0.002
GGAGACCUAACUAUACGACCUACUACCUCA	0.0254 ± 0.011	0.00758 ± 0.0045
GGAGUGGAUACUAUACAACCUACUACCUCCA	0.223 ± 0.011	0.274 ± 0.077
GGAGACGAUACUAUAGAUCCUACUACCUCA	0.224 ± 0.013	0.00498 ± 0.0016
GGAGUCGAUAGUAUACAACCUACUACCUCA	0.154 ± 0.011	0.0054 ± 0.0038
GGAGUGGAUACUAAUACAACCUACUACCUCA	0.135 ± 0.0082	0.08 ± 0.032
GGAGACCAUACUAUACAACCUACGUACCUCA	0.11 ± 0.018	0.00254 ± 0.0023
GGAGACCAUACUAACAACCUACUACCUCA	0.114 ± 0.019	0.00859 ± 0.0041
GGAGACGAUACUAUACAACCUAGAACCUCA	0.0145 ± 0.0064	0.00278 ± 0.0012
GGAGUGGAUACUAUAGAUCCUACUACCUCA	0.251 ± 0.015	0.0045 ± 0.0029
GGAGACGAUACUAACAACCUACUACCUCA	0.173 ± 0.012	0.00704 ± 0.0045
GGAGAGGAUACUAUACAACGUACAACCUCA	0.0104 ± 0.0029	0.00357 ± 0.0017
GGAGACCAUUCUAUACAACCUUCUACCUCA	0.0122 ± 0.0038	0.00336 ± 0.0032
GGAGACCUUACUAUACAACCUACUACGAGA	0.0846 ± 0.02	0.00452 ± 0.0025
GGAGACGAUACAAUACAACCUUCUACCUCA	0.0137 ± 0.0038	0.00327 ± 0.0022
GGAGUGGAUACUAUACAACCUACUUACCUCA	0.133 ± 0.011	0.00852 ± 0.0034
GGAGAGGAUACUAUACAACCUACGUACCUCA	0.0773 ± 0.012	0.00321 ± 0.0014
